# Laboratory results as given in paper PMC7862700, “An all-to-all approach to the identification of sequence-specific readers for epigenetic DNA modifications on cytosine”.
# Key:
# Test in all cases: DAPPL (digital affinity profiling via proximity ligation, sequencing); 10 mM Tris-HCl pH 7.5, 50 mM NaCl, 1 mM DTT, 4% glycerol, room temperature, 30 min; GST-TFs on glutathione beads, 16-mer random dsDNA library, 0.1% formaldehyde crosslink after washing; high values mean tight binding
# Details in all cases: protein: recombinant; tags: N-terminal GST; dsDNA, one strand shown
# FLI1 = target: T1, FLI1 (Homo sapiens, UniProt Q01543 1-452)
# T1 sequence: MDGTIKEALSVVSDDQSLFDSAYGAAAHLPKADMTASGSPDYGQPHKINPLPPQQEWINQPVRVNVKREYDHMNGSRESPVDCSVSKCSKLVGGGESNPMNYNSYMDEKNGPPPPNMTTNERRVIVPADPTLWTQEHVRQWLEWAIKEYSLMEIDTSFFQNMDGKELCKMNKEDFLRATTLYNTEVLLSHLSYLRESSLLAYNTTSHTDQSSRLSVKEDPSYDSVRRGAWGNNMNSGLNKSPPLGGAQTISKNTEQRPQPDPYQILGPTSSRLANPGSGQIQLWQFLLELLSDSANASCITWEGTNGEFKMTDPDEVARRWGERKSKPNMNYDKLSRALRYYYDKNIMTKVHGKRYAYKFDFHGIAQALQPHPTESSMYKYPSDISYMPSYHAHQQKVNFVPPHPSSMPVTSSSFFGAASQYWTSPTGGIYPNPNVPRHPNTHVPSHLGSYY
# How it was run: (§1)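 Binding signal is each hexamer's read frequency for a factor divided by its frequency in the tag-only sample. The factors were GST-fused human transcription factors from yeast, captured on glutathione beads, DNA-barcoded and pooled with that sample. Pools were incubated with 200 nmole of a random double-stranded 16-mer DNA library in Tris/NaCl/DTT/glycerol buffer at room temperature for 30 min, then washed, crosslinked with 0.1% formaldehyde, proximity-ligated with BsaI/T4 ligase (1 h, 37 °C), PCR-amplified and sequenced on an Illumina NextSeq500.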
# ELF1 = ELF1 (Homo sapiens, UniProt P32519 1-619)
# How it was run: as §1
# ELK3 = target: T2, ELK3 (Homo sapiens, UniProt P41970 1-407)
# T2 sequence: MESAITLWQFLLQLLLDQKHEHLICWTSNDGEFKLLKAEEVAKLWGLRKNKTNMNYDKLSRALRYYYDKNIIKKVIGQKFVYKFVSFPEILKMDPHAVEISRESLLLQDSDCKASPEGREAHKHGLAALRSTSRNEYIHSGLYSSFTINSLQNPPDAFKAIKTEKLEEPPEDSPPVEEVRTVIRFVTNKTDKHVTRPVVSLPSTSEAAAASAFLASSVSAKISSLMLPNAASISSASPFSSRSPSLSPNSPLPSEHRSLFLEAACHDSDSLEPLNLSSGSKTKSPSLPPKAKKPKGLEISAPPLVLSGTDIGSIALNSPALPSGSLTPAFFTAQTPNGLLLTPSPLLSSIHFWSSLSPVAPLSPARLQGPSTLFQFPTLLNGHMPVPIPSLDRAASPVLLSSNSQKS
# How it was run: as §1
# ETV2 = target: T3, ETV2 (Homo sapiens, UniProt O00321 1-342)
# T3 sequence: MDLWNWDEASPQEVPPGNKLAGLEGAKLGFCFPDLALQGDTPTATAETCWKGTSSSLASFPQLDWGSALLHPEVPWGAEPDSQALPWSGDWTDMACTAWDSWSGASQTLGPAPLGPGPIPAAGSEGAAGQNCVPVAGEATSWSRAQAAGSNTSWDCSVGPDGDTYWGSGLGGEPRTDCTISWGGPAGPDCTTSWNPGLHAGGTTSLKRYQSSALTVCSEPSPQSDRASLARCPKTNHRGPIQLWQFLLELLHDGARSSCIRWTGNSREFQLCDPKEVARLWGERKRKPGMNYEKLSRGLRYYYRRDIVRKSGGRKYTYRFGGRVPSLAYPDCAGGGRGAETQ
# How it was run: as §1
# ELK1 = target: T4, ELK1 (Homo sapiens, UniProt P19419 1-428)
# T4 sequence: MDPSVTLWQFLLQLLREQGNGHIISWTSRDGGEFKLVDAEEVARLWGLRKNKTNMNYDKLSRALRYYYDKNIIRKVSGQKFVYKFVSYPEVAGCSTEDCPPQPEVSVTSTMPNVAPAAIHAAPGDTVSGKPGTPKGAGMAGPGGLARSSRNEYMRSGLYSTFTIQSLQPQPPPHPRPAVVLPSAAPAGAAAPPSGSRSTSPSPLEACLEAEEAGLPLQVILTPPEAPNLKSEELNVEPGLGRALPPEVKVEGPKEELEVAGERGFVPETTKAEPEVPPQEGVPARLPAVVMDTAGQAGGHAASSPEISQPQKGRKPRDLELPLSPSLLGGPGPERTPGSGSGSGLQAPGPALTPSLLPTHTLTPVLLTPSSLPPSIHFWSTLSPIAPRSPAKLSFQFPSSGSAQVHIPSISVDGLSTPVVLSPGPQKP
# How it was run: as §1
# GABPA = target: T5, GABPA (Homo sapiens, UniProt Q06546 1-454)
# T5 sequence: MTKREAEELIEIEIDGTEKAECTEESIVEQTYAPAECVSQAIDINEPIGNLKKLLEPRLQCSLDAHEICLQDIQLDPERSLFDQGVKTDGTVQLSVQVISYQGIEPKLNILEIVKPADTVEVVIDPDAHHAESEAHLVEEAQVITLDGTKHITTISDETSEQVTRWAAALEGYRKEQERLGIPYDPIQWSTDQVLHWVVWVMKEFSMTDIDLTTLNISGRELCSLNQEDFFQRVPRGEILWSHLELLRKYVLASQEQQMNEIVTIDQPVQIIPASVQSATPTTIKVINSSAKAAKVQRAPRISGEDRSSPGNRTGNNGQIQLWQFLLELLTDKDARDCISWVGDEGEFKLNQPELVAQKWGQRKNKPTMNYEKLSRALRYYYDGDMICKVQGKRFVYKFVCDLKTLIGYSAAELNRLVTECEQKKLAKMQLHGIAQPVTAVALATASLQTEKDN
# How it was run: as §1
# ELK4 = target: T6, ELK4 (Homo sapiens, UniProt P28324-2 1-405)
# T6 sequence: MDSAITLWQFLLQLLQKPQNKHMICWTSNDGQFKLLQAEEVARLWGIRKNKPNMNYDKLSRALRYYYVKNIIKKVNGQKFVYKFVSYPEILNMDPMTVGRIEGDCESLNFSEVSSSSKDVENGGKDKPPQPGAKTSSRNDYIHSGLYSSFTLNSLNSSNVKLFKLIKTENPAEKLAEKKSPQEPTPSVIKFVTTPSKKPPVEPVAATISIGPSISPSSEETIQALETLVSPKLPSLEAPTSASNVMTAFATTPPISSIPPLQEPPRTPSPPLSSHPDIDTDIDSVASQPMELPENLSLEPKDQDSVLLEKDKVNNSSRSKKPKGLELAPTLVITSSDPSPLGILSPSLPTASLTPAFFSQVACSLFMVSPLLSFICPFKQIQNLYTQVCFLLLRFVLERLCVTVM
# How it was run: as §1
# ERF = target: T7, ERF (Homo sapiens, UniProt P50548 1-548)
# T7 sequence: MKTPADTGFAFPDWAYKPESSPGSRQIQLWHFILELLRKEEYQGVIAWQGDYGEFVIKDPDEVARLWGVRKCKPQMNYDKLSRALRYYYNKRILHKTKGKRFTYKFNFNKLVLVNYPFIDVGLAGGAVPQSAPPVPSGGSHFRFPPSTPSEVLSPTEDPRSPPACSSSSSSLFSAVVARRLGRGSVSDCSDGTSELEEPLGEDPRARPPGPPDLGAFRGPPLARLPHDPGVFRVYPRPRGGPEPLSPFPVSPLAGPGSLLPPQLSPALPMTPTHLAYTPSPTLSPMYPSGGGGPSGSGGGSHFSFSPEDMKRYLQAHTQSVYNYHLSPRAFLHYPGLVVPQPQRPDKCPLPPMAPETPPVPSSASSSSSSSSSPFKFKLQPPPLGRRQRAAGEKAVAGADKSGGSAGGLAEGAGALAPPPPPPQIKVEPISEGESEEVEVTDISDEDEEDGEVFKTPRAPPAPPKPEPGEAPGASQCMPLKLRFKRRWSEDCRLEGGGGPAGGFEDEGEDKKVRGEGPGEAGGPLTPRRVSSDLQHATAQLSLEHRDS
# How it was run: as §1
# ETV3L = target: T8, ETV3L (Homo sapiens, UniProt Q6ZN32 1-361)
# T8 sequence: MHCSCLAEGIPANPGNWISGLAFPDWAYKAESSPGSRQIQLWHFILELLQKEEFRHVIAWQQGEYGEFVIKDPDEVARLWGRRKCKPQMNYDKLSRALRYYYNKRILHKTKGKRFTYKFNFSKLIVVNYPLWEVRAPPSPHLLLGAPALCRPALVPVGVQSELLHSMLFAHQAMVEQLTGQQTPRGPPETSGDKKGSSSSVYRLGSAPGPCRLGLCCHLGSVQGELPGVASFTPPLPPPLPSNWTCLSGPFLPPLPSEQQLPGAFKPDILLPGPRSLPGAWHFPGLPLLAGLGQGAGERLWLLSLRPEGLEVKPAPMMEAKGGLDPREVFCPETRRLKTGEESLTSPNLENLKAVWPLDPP
# How it was run: as §1
# ETV7 = target: T9, ETV7 (Homo sapiens, UniProt Q9Y603 1-341)
# T9 sequence: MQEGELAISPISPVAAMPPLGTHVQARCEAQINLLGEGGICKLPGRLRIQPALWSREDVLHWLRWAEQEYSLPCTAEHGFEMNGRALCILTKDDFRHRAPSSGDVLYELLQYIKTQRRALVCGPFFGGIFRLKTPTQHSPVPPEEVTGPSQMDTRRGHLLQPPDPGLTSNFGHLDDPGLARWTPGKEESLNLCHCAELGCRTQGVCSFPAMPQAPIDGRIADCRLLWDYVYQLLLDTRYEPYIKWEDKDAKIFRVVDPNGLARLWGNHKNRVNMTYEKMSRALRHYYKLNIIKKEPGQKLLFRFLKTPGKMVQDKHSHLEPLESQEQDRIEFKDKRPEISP
# How it was run: as §1
# ELF3 = target: T10, ELF3 (Homo sapiens, UniProt P78545 1-371)
# T10 sequence: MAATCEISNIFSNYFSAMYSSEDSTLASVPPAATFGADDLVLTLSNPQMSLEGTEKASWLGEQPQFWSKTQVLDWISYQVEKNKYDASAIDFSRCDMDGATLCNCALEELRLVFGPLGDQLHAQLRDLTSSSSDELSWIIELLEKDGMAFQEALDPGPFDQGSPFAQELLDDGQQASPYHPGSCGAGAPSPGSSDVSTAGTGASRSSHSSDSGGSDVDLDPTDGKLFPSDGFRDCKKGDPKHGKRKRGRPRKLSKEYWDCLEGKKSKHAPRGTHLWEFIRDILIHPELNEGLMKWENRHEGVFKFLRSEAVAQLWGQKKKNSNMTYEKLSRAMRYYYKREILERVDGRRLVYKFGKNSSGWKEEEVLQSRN
# How it was run: as §1
# Sequence of ELF1 (P32519 whole entry): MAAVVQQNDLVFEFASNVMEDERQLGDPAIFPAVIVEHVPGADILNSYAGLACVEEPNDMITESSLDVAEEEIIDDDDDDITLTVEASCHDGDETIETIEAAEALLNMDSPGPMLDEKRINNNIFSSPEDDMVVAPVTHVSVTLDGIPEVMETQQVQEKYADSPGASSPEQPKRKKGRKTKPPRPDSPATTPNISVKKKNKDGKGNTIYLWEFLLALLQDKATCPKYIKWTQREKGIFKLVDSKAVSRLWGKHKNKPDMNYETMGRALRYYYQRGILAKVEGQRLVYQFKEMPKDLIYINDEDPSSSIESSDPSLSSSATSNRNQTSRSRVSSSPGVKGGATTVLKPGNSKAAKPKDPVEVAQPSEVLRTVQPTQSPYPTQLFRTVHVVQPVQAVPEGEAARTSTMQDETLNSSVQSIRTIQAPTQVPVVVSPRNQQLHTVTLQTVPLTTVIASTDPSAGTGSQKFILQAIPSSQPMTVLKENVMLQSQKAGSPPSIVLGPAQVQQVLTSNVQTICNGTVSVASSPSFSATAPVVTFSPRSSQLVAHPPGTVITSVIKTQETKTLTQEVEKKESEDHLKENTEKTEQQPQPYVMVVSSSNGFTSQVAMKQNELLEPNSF
sequence,measurement,setting,value
GTATGT,binding signal,FLI1,"1.04 fold enrichment (6-mer frequency, TF over GST control)"
same,binding signal,ELF1,"1.03 fold enrichment (6-mer frequency, TF over GST control)"
same,binding signal,ELK3,"1 fold enrichment (6-mer frequency, TF over GST control)"
same,binding signal,ETV2,"1.02 fold enrichment (6-mer frequency, TF over GST control)"
CATTGA,binding signal,FLI1,"1.06 fold enrichment (6-mer frequency, TF over GST control)"
same,binding signal,ELK1,"1.05 fold enrichment (6-mer frequency, TF over GST control)"
same,binding signal,GABPA,"1 fold enrichment (6-mer frequency, TF over GST control)"
same,binding signal,ELK4,"1.11 fold enrichment (6-mer frequency, TF over GST control)"
same,binding signal,ERF,"1 fold enrichment (6-mer frequency, TF over GST control)"
same,binding signal,ETV3L,"1.01 fold enrichment (6-mer frequency, TF over GST control)"
same,binding signal,ETV7,"1.01 fold enrichment (6-mer frequency, TF over GST control)"
GACCGC,binding signal,FLI1,"1.06 fold enrichment (6-mer frequency, TF over GST control)"
same,binding signal,ELK1,"1.01 fold enrichment (6-mer frequency, TF over GST control)"
same,binding signal,GABPA,"1.06 fold enrichment (6-mer frequency, TF over GST control)"
same,binding signal,ETV2,"1.03 fold enrichment (6-mer frequency, TF over GST control)"
same,binding signal,ELF3,"1.01 fold enrichment (6-mer frequency, TF over GST control)"
